Experimental data as given in PubChem BioAssay AID1159580 (chemical genetic matrix, 2015).
Several values for one entry are separate records, joined by “and”; a condition that tells them apart may be missing. Identical values can stand only once. Among all 5,500 compounds or so, about 2,000 (36%) were called active. Roughly 18% stayed inconclusive and do not appear here. Rule as the data show it: active = normalized growth mostly below about 0.91 (no sharp cut-off); inconclusive = no clear call, values can overlap the other calls; inactive = mostly above about 0.92. Some of the results follow.

Assay: chemical genetic growth profiling, strain panel (AID 1159580);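 also: tested at 20 µM; growth read once vehicle control cultures reached saturation at 30 °C; 1 = growth at the plate median or of vehicle wells; lower values mean less growth of the strain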
Details: S. cerevisiae deletion strains, growth OD

Measured: normalized growth

O=C(Oc1cc(O)cc2c1C[C@@H](OC(=O)c1cc(O)c(O)c(O)c1)[C@@H](c1cc(O)c(O)c(O)c1)O2)c1cc(O)c(O)c(O)c1
active: locus YBR229C, strain ROT2, stronger effect = lower value 0.482 | locus YCL029C, strain bik1, stronger effect = lower value 0.668 | locus YDL035C, strain GPR1, stronger effect = lower value 0.133 | locus YDL074C, strain BRE1, stronger effect = lower value 0.334 | locus YDL101C, strain DUN1, stronger effect = lower value 0.147 | locus YDL185W, strain tfp1, stronger effect = lower value 0.872 | locus YDL192W, strain arf1, stronger effect = lower value 0.638 | locus YDR101C, strain arx1, stronger effect = lower value 0.806 | locus YDR162C, strain NBP2, stronger effect = lower value 0.0879 | locus YDR318W, strain mcm21, stronger effect = lower value 0.736 | locus YDR388W, stronger effect = lower value 0.759 | locus YDR502C, strain sam2, stronger effect = lower value 0.52 | locus YEL061C, strain CIN8, stronger effect = lower value 0.438 | locus YER155C, strain BEM2, stronger effect = lower value 0.775 | locus YER167W, strain BCK2, stronger effect = lower value 0.492 | locus YGL086W, strain mad1, stronger effect = lower value 0.431 | locus YGL248W, strain PDE1, stronger effect = lower value 0.24 | locus YGR078C, strain PAC10, stronger effect = lower value 0.621 | locus YGR135W, strain pre9, stronger effect = lower value 0.62 | locus YGR252W, strain gcn5, stronger effect = lower value 0.658 | locus YHR079C, strain IRE1 (second series), stronger effect = lower value 0.79 | locus YHR129C, strain ARP1, stronger effect = lower value 0.337 | locus YHR200W, strain rpn10, stronger effect = lower value 0.661 | locus YIL066C, strain RNR3, stronger effect = lower value 0.096 | locus YIL073C, strain SPO22, stronger effect = lower value 0.241 | locus YIR030C, strain dcg1, stronger effect = lower value 0.889 | locus YJL134W, strain LCB3, stronger effect = lower value 0.551 | locus YJL187C, strain SWE1 (second series), stronger effect = lower value 0.104
0.115 (active) and 0.99 (inactive): locus YJL095W, strain BCK1, stronger effect = lower value
inactive: locus YAL021C, strain ccr4, stronger effect = lower value 1.01 | locus YAL026C, strain drs2, stronger effect = lower value 0.988 | locus YAL030W, strain snc1, stronger effect = lower value 1.01 | locus YBL061C, strain skt5, stronger effect = lower value 1.01 | locus YBR009C, strain hhf1, stronger effect = lower value 1.01 | locus YBR021W, strain FUR4, stronger effect = lower value 1.05 | locus YBR023C, strain chs3, stronger effect = lower value 1.02 | locus YBR171W, strain sec66, stronger effect = lower value 0.994 | locus YBR231C, strain swc5, stronger effect = lower value 1.02 | locus YBR279W, strain paf1, stronger effect = lower value 1.01 | locus YCL011C, strain gbp2, stronger effect = lower value 0.979 | locus YCL016C, strain dcc1, stronger effect = lower value 1.01 | locus YCL061C, strain MRC1, stronger effect = lower value 0.983 | locus YCL069W, strain vba3, stronger effect = lower value 0.992 | locus YCR088W, strain abp1, stronger effect = lower value 0.992 | locus YDL005C, strain med2, stronger effect = lower value 1.01 | locus YDL040C, strain nat1, stronger effect = lower value 0.998 | locus YDR001C, strain nth1, stronger effect = lower value 0.986 | locus YDR069C, strain doa4, stronger effect = lower value 1 | locus YDR137W, strain rgp1, stronger effect = lower value 0.99 | locus YDR159W, strain sac3, stronger effect = lower value 1.04 | locus YDR195W, strain ref2 1 | locus YDR297W, strain sur2, stronger effect = lower value 1.02 | locus YDR334W, strain swr1, stronger effect = lower value 0.996 | locus YDR335W, strain msn5, stronger effect = lower value 1.01 | locus YDR392W, strain spt3, stronger effect = lower value 1.02 | locus YEL003W, strain gim4, stronger effect = lower value 0.983 | locus YEL037C, strain rad23, stronger effect = lower value 0.982 | locus YEL061C, strain CIN8 (second series), stronger effect = lower value 1 | locus YER015W, strain faa2, stronger effect = lower value 0.989 | locus YER016W, strain bim1, stronger effect = lower value 1.02 | locus YER110C, stronger effect = lower value 0.956 | locus YER111C, strain swi4, stronger effect = lower value 0.974 | locus YER155C, strain BEM2 (second series), stronger effect = lower value 0.975 | locus YFR010W, strain ubp6, stronger effect = lower value 0.997 | locus YGL078C, strain dbp3, stronger effect = lower value 0.99 | locus YGL167C, strain pmr1, stronger effect = lower value 1.01 | locus YGL173C, strain kem1, stronger effect = lower value 1.02 | locus YGL227W, strain vid30, stronger effect = lower value 0.994 | locus YGL240W, strain doc1, stronger effect = lower value 1.05 | locus YGL253W, strain hxk2, stronger effect = lower value 1.03 | locus YHR013C, strain ard1, stronger effect = lower value 1.02 | locus YHR027C, strain rpn1, stronger effect = lower value 1.02 | locus YHR030C, strain SLT2, stronger effect = lower value 1.01 | locus YHR079C, strain IRE1, stronger effect = lower value 1 | locus YHR094C, strain hxt1, stronger effect = lower value 0.932 | locus YHR142W, strain chs7, stronger effect = lower value 1.01 | locus YIL125W, strain kgd1, stronger effect = lower value 0.958 | locus YJL092W, strain hpr5, stronger effect = lower value 0.989 | locus YJL095W, strain BCK1 (second series), stronger effect = lower value 1.02 | locus YJL115W, strain asf1, stronger effect = lower value 1 | locus YJL129C, strain trk1, stronger effect = lower value 1.03 | locus YJL154C, strain vps35, stronger effect = lower value 0.988 | locus YJL164C, strain tpk1, stronger effect = lower value 1.01 | locus YJL166W, strain qcr8, stronger effect = lower value 1.04 | locus YJL168C, strain set2, stronger effect = lower value 0.937
